# HT1080 IDH1KD tx: HT-1080 IDH1 knockdown cell toxicity (counter line). HT-1080 IDH1 knockdown viability, ATP luminescence, 48 h. Potency, µM (titrated, usually from 46.1 µM), without a hit: at the top dose activity, negative = toxicity, most hits filed as cytotoxic. 360,000 compounds, 2% hits. AID 686971;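 note: 0% = DMSO wells and -100% = cell-free medium wells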
#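 HT-1080-IDH1KD cells (IDH1 knocked down), 750/well in RPMI with 5% FBS, treated with compound 48 h at 37 degrees C. Viability by CellTiter-Glo luminescence, normalised to DMSO and no-cell wells; concentration-response curves classed.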
# KB-V1 MDR tox: KB-V1 MDR subline cytotoxicity. 400,000 compounds, 3.4% hits. AID 1347076. Potency, µM (doses to about 46.1 µM), usual class: cytotoxic. KB-V1 MDR cells viability, CellTiter-Glo, 72 h; note: nearly all actives have a fitted effect of over 60% in size
#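 KB-V1 cells (P-gp-expressing MDR subline of KB-3-1) in phenol-red-free DMEM with 10% FBS were exposed to library compounds over a concentration series for 72 h at 37 degrees C. Viability read by CellTiter-Glo luminescence; concentration-effect curves fitted after normalization.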
# DT40 TDP1 no CPT: qHTS for Inhibitors of human tyrosyl-DNA phosphodiesterase 1 (TDP1): qHTS in cells in absence of CPT | 420,000 compounds, 15% hits | AID 686978, 2013 | DT40 Tdp1-/- hTDP1 cells, no CPT, ATP luminescence, 48 h | Potency, µM (top dose mostly 46.2 µM), inactives show at the top dose activity change, negative = growth inhibition, usual class: inhibitors; note: nearly all actives have a fitted effect of over 55% in size
#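 Camptothecin absent (DMSO only). Human TDP1-complemented DT40 knockout cells, 400 cells/well, 37 °C for minimum 48 hr; ATP measured via CellTiter-Glo, 30 min dark incubation, luminescence.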
# KB-3-1 tox: KB-3-1 parental cell cytotoxicity | 400,000 compounds, 1.4% hits | KB-3-1 viability, CellTiter-Glo ATP luminescence, 72 h | Potency, µM (highest dose often 46.1 µM), actives largely listed as cytotoxic; note: nearly all actives have a fitted effect of over 60% in size
#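 Multi-concentration cytotoxicity screen in KB-3-1 cells grown in DMEM lacking phenol red with 10% FBS. After 72 h at 37 °C with compound, ATP-dependent luminescence was recorded.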
# DT40 TDP1 CPT: growth inhibition of DT40 Tdp1-/-;hTDP1 cells with camptothecin (screen for TDP1 inhibitors); AID 686979; Potency, µM (series often up to 46.2 µM), for inactives: at the highest dose activity change, negative = growth inhibition, most hits filed as inhibitors; chicken DT40 Tdp1-/-;hTDP1 cells + 20 nM CPT, ATP luminescence, 48 h; 420,000 compounds, 12% hits; note: nearly all actives have a fitted effect of over 55% in size
#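 Cell growth measured by CellTiter-Glo luminescence after a minimum 48 h, 37 C compound exposure with 20 nM CPT in Tdp1-knockout DT40 cells stably expressing hTDP1, seeded 400/well; qHTS titration format.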
# HT1080-NT tox: kills 2HG-producing HT-1080-NT fibrosarcoma cells. HT-1080-NT fibrosarcoma viability, CellTiter-Glo ATP luminescence, 48 h. Potency, µM (highest dose often 46.1 µM), for the others: at the top dose activity, negative = less viability, most hits filed as cytotoxic. 360,000 compounds, 1.6% hits. AID 686970;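 note: NT is the 2HG producing partner of a matched IDH1 knockdown line; 0% = DMSO-treated cells and -100% = media-only wells without cells; nearly all actives have a fitted effect of over 55% in size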
#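 Compounds were tested in concentration-response format on HT-1080-NT cells for 48 hours at 37 degrees C. Cell viability came from CellTiter-Glo luminescence; curves were classified by r2, response magnitude and activity.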
# Numbers without * were called inactive; i = inactive; ? = inconclusive; nt = no result shown; ! = a repeat was not active; [ ] = remark or other dose. Sampled rows, rich in hits. Any-hit rate of the full collection: about 19%. Calls come from the whole dose curve; as a rule, active = well fitted curve in the direction sought with a large enough effect; inconclusive = small, poorly fitted or top-dose-only effect, or another doubt; inactive = no such curve, though single readings can be large; an effect the other way counts as inactive or inconclusive. Unless noted, % is set by controls: 0 for no effect and ±100 for the full control effect; potency is the fitted concentration of half-maximal effect.
SMILES,HT1080 IDH1KD tx,KB-V1 MDR tox,DT40 TDP1 no CPT,KB-3-1 tox,DT40 TDP1 CPT,HT1080-NT tox
Nn1c(SCC(=O)Nc2ccccc2Br)nnc1-c1ccco1,2%,i,21%,i,3%,4%
CC(C)C(NC(=O)Cc1ccccc1)C(=O)N1CCN(c2cccc(Cl)c2)CC1 (centres undefined),-23%,i,3.3µM*,i,4.6µM*,-23%
O=C(CC1N=C2c3ccccc3N=C(SCc3ccc(Cl)cc3)N2C1=O)NC1CCCCC1 (centres undefined),nt,i,?,i,?,nt
CC(C)=NNc1ncnc2nc[nH]c12,?,7.3µM*,15µM*,?,21µM*,-27%
C=CCc1ccc(O)c(-c2cc(CC=C)ccc2O)c1,-8%,i,21µM*,i,15µM*,7%
CCc1nc2c(OCC(=O)c3ccc(Cl)cc3Cl)cccn2c1N(C)C(=O)c1ccncc1,0%,i,?,i,?,18%
CC12CCC(C)(O1)C1C(=O)N(c3nccs3)C(=O)C12 (centres undefined),4%,i,2%,i,13%,0%
CCOC(=O)N1CCC(NS(=O)(=O)c2cc3c(cc2Cl)NC(=O)CO3)CC1,-1%,i,23µM*,i,18µM*,-10%
Cc1ccc(Cl)cc1NC(=O)C1CCCN(S(=O)(=O)c2cccc3cccnc23)C1 (centres undefined),nt,i,?,i,?,nt
COc1ccc(CCN2C(=O)CC(NC34CC5CC(CC(C5)C3)C4)C2=O)cc1OC (centres undefined),-19%,?,18µM*,i,?,-15%
CCCn1c(=N)n(CC(O)COc2cccc(C)c2)c2ccccc21 (centres undefined),?,15µM*,15µM*,?,16µM*,-18%
CC(C)Cn1c(SC(C)C(=O)Nc2ccc3c(c2)OCCO3)nc2ccccc2c1=O (centres undefined),-26%,21µM*,?,i,29µM*,-24%
COCCn1c(SCC(=O)Nc2sc(C)c(C)c2C#N)nnc1-c1ccc(OC)cc1,18%,9.2µM*,-1%,i,-30%,6%
O=C(NCC1(N2CCOCC2)CCCC1)c1cnn(-c2nccc(-c3cccs3)n2)c1C1CC1,nt,nt,-10%,nt,-2%[9.04 µM],nt
Cc1cccc(N2CCN(C(=O)CCS(=O)(=O)c3ccc4c(c3)NC(=O)CO4)CC2)c1C,-4%,i,?,i,?,-11%
CCN1CCN(c2ccc([N+](=O)[O-])c(Sc3nc4ccccc4[nH]3)c2)CC1,-7%,i,?,i,?,-10%
O=C(C1CC(=O)N(c2ccc3c(c2)OCCO3)C1)N1CCN(S(=O)(=O)c2cccc(F)c2)CC1 (centres undefined),-5%,21µM*,?,i,-12%,1%
CC(=O)Nc1cccc(C(=O)/C=C/c2ccc(C)cc2)c1,?,i,10µM*,?,9.2µM*,-5%
CC(=O)N1CCCc2ccc(NS(=O)(=O)c3ccc(C)c(C)c3)cc21,-2%,?,?,?,12µM*!,-11%
CC1(C)CC(=O)C(C(=O)/C=C/c2ccco2)C(=O)C1,-2%,i,21µM*,i,15µM*,0%
COc1ccc(Cl)cc1NC(=O)CN(C)C(=O)CCc1nc2ccccc2c(=O)[nH]1,-6%,i,-21%,i,?,-3%
CCCCC[n+]1ccn(C2=C([O-])c3ccccc3C(=O)/C2=N\S(=O)(=O)c2ccc(Cl)cc2)c1,0%,?,2.9µM*,?,4.6µM*,0%
COc1ccc(/C=C(\C#N)C(=O)N2COCC2(C)C)cc1,11%,i,-28%,i,-20%,2%
CC[C@H](C)Cc1cn([C@@H](CCCCN)C(=O)NCCCCCCCCCCC(=O)N2CCNCC2)nn1,5%,?,-30%,i,-5%,4%
CCc1cccc(NC(=O)C(Cc2ccccc2)NS(=O)(=O)c2cccs2)c1 (centres undefined),nt,?,18µM*,i,?,nt
SMILES,HT1080 IDH1KD tx,KB-V1 MDR tox,DT40 TDP1 no CPT,KB-3-1 tox,DT40 TDP1 CPT,HT1080-NT tox
O[C@@H]1CN(CC2CCCCC2)[C@@H](c2ccc(Cl)cc2)C[C@H]1n1cc(-c2ccc(F)cc2)nn1,3%,i,?,i,?,3%
CCC(CC)C(=O)Nc1cccc(C(=O)Nc2nnc(C)s2)c1,-3%,i,?,i,11%,1%
Cc1cc(C)c(NC(=O)CNC(=O)COC(=O)/C=C/c2cccs2)c(C)c1,11%,i,-12%,i,-6%,-1%
N#C/C(=C(/O)c1ccc(Br)s1)c1nc2ccccc2[nH]1,?,?,7.3µM*,6.5µM*,4.6µM*,?
COC(=O)CCCCCCCC(=O)Nc1nnc(C(F)(F)F)s1,10%,?,-13%,i,0%,24%
COc1cccc(NC(=O)c2cc(CN3CCOCC3)on2)c1,nt,i,10%,i,17%,nt
CC1(C(=O)Nc2cnc3ccccc3c2)CCN1C(=O)C/C=C/c1ccccc1 (centres undefined),-12%,i,6.5µM*,i,3.3µM*,-12%
CC1CC(C)CN(C(=O)c2cccc(S(=O)(=O)N(C)c3ccccc3)c2)C1 (centres undefined),-9%,?,5.8µM*,?,8.2µM*,?
Cc1ccc(F)c(S(=O)(=O)NC(=O)C2(C)CCN2C(=O)CC(c2ccccc2)c2ccccc2)c1 (centres undefined),12%,i,21µM*,i,?,1%
COCCCNC(=O)C[C@H]1C[C@H](C(=O)N2CCOCC2)[C@@]2(CCC3CCCC3)c3[nH]c4cc(CCC(=O)N(C)C)ccc4c3CCN2C1=O,2%,i,-8%,i,0%,-7%
Cc1cc(C(=O)N2CCN(CCc3ccccc3)CC2)no1,0%,?,2%,i,5%,11%
COc1ccc(NS(=O)(=O)c2cc(S(C)(=O)=O)ccc2C)cc1,21%,i,-19%,i,0%,3%
COc1ccc(S(=O)(=O)N2CCCN(S(=O)(=O)c3ccc(OC)cc3C)CC2)c(C)c1,-12%[9.24 µM],?,?,i,23µM*,-23%
CC(C)(C)OC(=O)N1CCCN(C(=O)Nc2ccc(C(F)(F)F)cc2)CC1,-5%,i,?,?,?,-16%
Cc1cc(C)n(-c2ccc(C(=O)OCC(=O)Nc3ccc(S(=O)(=O)N4CCCCC4)cc3)cc2)n1,1%,i,?,i,23µM*,0%
CC(=O)CSc1ncnc2nc[nH]c12,1%,i,14%,i,-5%,-29%
